# Screening results: PubChem BioAssay, National Center for Advancing Translational Sciences (NCATS)
# GLP-1R agonist: agonists of human GLP-1 receptor; P43220; AID 624172; Potency, µM (doses to about 45.6 µM), for the others: at the top dose activation, usual class: activators; HEK293 GLP-1R CRE-luciferase, luminescence, 4-6 h; cells express a hypersensitive GLP-1R form; hit rate 0.007% among 380,000; further: potency means the concentration at half of the fitted maximal effect; % of control where 0% means no effect
# Target sequence (P43220 whole entry, looked up): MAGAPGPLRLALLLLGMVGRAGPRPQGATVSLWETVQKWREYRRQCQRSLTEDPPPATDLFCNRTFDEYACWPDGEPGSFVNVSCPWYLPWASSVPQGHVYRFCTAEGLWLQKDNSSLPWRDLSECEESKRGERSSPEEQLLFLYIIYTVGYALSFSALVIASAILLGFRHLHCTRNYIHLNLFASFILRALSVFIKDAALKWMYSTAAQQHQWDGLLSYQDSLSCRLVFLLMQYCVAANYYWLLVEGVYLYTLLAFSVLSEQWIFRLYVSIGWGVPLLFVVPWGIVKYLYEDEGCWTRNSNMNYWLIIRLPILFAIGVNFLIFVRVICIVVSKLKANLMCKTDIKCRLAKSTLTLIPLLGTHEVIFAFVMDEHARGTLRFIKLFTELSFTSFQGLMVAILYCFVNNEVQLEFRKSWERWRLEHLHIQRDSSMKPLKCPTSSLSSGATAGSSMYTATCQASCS
# TRPML1 agonist: human mucolipin-1 channel agonism; Q9GZU1; TRPML1-expressing cells, Ca2+ dye fluorescence, FDSS; activation, % (concentration not given with the values); hit rate 0.12% among 410,000; AID 624414; in the data active means activation above about 50%; inconclusive means mostly about 30% to 49%; further: 0% is about no effect
#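 In this qHTS format, compounds were pin-transferred onto Ca8-dye-loaded TRPML1-DL cells induced with Tet overnight, and intracellular Ca2+ fluorescence was recorded kinetically for 110 s after a 10 s baseline. A subsequent 4uM final 54-4 (EC80) addition followed by a second 110 s read served as the antagonist phase.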
# TRPML1 inh: inhibitors of human TRPML1 channel; TRPML1-inducible cells, Ca2+ dye fluorescence, FDSS; hits give low values; inhibition of EC80 agonist-evoked calcium signal; hit rate 0.02% among 390,000; activity change, negative = inhibition, % (concentration not given with the values); in the data active means activity change below about -50%; inconclusive means between about -30% and that limit;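 further: stimulus is agonist 54-4 at its EC80 concentration; on the % scale 0 is the no-effect control and ±100 the full control effect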
#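 Tet-induced TRPML1-DL cells loaded with Ca8 no-wash calcium dye were read kinetically on FDSS. Compound addition was followed by EC80 agonist 54-4 (4 uM final); inhibition was read over 110 s.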
# HEK293 tox: cytotoxic in the GLP-1 receptor inverse agonist counter-screen | AID 624418 | HEK293 cAMP-luciferase reporter cells, luminescence, 24 h | hit rate 0.13% among 410,000 | Potency, µM (titrated, usually from 38.3 µM), inactives show at the highest dose activity change, negative = inhibition, most hits filed as inhibitors;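 further: loss of luciferase light is scored as toxicity; potency means the concentration at half of the fitted maximal effect; on the % scale 0 is the no-effect control and ±100 the full control effect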
#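 1536-well qHTS counterscreen of the MLSMR; 200 cells/uL, 12 h pre-incubation, 23 nL cpd, 24 h at 37 deg C 5% CO2, luciferase detection reagent, 12 min RT, luminescence. Inhibition = undesired.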
# GLP1R inv ag: GLP-1 receptor (human) inverse agonism. P43220. HEK293 GLP-1R CRE-luciferase, luminescence, 24 h; GLP-1R form is constitutively active. Potency, µM (titrated, usually from 38.3 µM), without a hit: at the top dose activity change, negative = inhibition, actives largely listed as inhibitors. hit rate 1.6% among 410,000; further: potency means the concentration at half of the fitted maximal effect; on the % scale 0 is the no-effect control and ±100 the full control effect; nearly all actives have a fitted effect of over 55% in size
#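 Cells are plated, allowed 12 hours at 37 deg C, then treated with compounds for 24 hr before luciferase detection reagent is added and luminescence is read after 12 min at room temperature. The HEK293 line carries constitutively active GLP-1R with a cAMP-responsive reporter.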
# The depositor's hits bear a star; ? = inconclusive; . = no result shown; [ ] = remark or other dose. The list is not random: actives were taken first. Their share in the collection is about 1.8%. Unless noted, the call rests on the fitted dose curve; in most records, active means well fitted curve in the direction sought with a large enough effect; inconclusive means small, poorly fitted or top-dose-only effect, or another doubt; inactive means no such curve, though single readings can be large; an effect the other way counts as inactive or inconclusive.
SMILES,GLP-1R agonist,TRPML1 agonist,TRPML1 inh,HEK293 tox,GLP1R inv ag
Cc1ccc(C)c(S(=O)(=O)NCC(c2ccco2)N2CCc3ccccc3C2)c1 (configuration not stated),10%,0,21,-14%,11µM*
CCCC(=O)NC(c1ccccc1Cl)c1c(O)ccc2ccccc12 (configuration not stated),-15%,1,15,?,7.1µM*
CN1C(=S)N(c2cccnc2)C(=O)/C1=C\c1ccc(N(C)C)cc1,20%,25,27,10µM*,?
CCOC(=O)c1ccccc1NC(=O)N1CCc2c(sc(C)c2CC)C1c1ccccc1 (configuration not stated),.,-1,14,-12%,-20%
CCOC(=O)c1c(C)oc2c1c(C=NCc1ccccn1)c(O)c1ccccc12,0%,1,8,?,22µM*
Cc1cc(-n2c(C)nc3ccccc3c2=O)ccc1NC(=O)c1ccc(C)c([N+](=O)[O-])c1,.,1,-1,7%,8%
C=CCc1ccccc1OCC(O)CN1CCN(c2ccccc2OC)CC1 (configuration not stated),2%,0,21,-24%,?
CC12CN3CC(c4ccccc4)(CN(C1)C3c1ccc(Cl)cc1)C2=O (configuration not stated),.,1,-1,-2%,-15%
Fc1ccccc1N1CCN(c2cnc3ccccc3n2)CC1,0%,-1,-18,-3%,10µM*
CCN1CCN(c2cc(-c3ccccc3)nc3cc(-c4cccc(F)c4)nn23)CC1,-51%,2,65,?,2.5µM*
CCCC(=O)Oc1c(S(=O)(=O)c2ccc(C)cc2)c(C)nn1C(C)(C)C,-2%,.,.,?,5.6µM*
Cc1c2cnn(CC(=O)NCCc3ccccc3)c(=O)c2c(C)n1Cc1ccccc1,.,0,27,-8%,-7%
Cn1c(C(c2cc3ccccc3n2C)c2cc3ccccc3n2C)cc2ccccc21,.,1,.,.,.
O=C(CCNS(=O)(=O)c1ccc(Cl)cc1)NCCc1ccccc1,6%,-1,0,-2%,-9%
O=C(Nc1ccc(Oc2ccccc2)nc1)C1CCN(Cc2ccccc2)CC1,-3%,0,-2,-27%,11µM*
C(/C=C/c1ccccc1)=N/N1CCN(c2ccccc2)CC1,-25%,0,-7,9%,0%
COc1ccc(S(=O)(=O)c2c(Nc3c(C)cccc3C)sc(C(=O)c3ccc(F)cc3)c2N)cc1,.,6,22,?,?
CCC(C)NS(=O)(=O)c1ccc(NC(=O)C(Sc2ccccc2)c2ccccc2)cc1 (configuration not stated),-5%,1,11,9%[1.53 µM],?
CS(=O)(=O)c1ccc(C(=O)OCC(=O)N2CCc3ccccc32)cc1[N+](=O)[O-],.,-1,.,.,.
CCCC(=O)C1=C(O)C(C(=O)OC)C(C)(C)CC1=Nc1cccc2ccccc12 (configuration not stated),-6%,0,-4,-4%,7.9µM*
Cc1cccc(C(=O)N2CCc3cc(CNC(=O)c4cc5ccccc5[nH]4)ccc32)c1,.,-1,14,-9%,2%
CSc1cccc(NC(=S)N2CCCN(Cc3cccc(Cl)c3)C2)c1,7%,-1,-18,-12%,3.5µM*
CCOc1nc(Nc2ccc(OC)c(Cl)c2)nc(N2CCN(c3ccc(OC)cc3)CC2)n1,11%,0,4,21%,4.5µM*
O=C1[C@H]2[C@@H](c3ccc(F)cc3)N3C(=O)N(c4cccc(Cl)c4)C(=O)[C@@]3(Cc3ccccc3)[C@H]2C(=O)N1C1CCCCC1,-1%,0,5,3%,5.6µM*
O=C(NCCCN1CCOCC1)c1ccc(Sc2ccccc2Cl)c([N+](=O)[O-])c1,0%,1,3,-11%,3.5µM*
SMILES,GLP-1R agonist,TRPML1 agonist,TRPML1 inh,HEK293 tox,GLP1R inv ag
CCCCNc1ncnc2oc(-c3ccco3)c(-c3ccco3)c12,.,-1,.,.,.
CN1c2ccccc2C(=O)N2CCc3c([nH]c4ccccc34)C21 (configuration not stated),.,3,-19,.,.
COc1ccc(C(=O)N2CCc3cc4c(cc3C2C)OCCCO4)cc1 (configuration not stated),9%,.,.,-9%,?
C[C@H](CO)N1C[C@H](C)[C@H](CN(C)S(=O)(=O)c2cccc(F)c2)OCc2ccccc2-c2c(n(C)c3ccccc23)C1=O,8%,0,16,-28%,11µM*
COc1ccccc1C1c2c(-c3ccc(Cl)cc3)n[nH]c2C(=O)N1c1ccc(C)cc1 (configuration not stated),-11%,1,-13,-7%,?
CCOc1ccc(S(=O)(=O)N(CC(=O)N2CCc3ccccc32)Cc2ccco2)cc1,-11%,0,1,-4%,8.9µM*
Clc1cccc(-n2ncc3c(Nc4ccc5c(c4)OCCO5)ncnc32)c1,.,1,-12,-7%,?
O=C(Oc1ccc(Cl)c2cccnc12)c1cccnc1,-3%,0,9,?,3.2µM*
Cc1csc(NCC(=O)c2c(C)[nH]c3ccccc23)n1,.,-1,.,.,.
CSc1ccc(Cl)c(C(=O)NCCOc2cc(C(C)C)ccc2C)c1,-3%,3,24,3%,11µM*
CCc1cc2c(cc3c(=O)n(CC(=O)N4CCCCC4)nc(CC)n32)s1,.,0,-9,8%,-19%
Cc1ccccc1NC1=C/C(=N\S(=O)(=O)c2ccc(C(=O)O)cc2)c2ccccc2C1=O,-2%,0,-8,?,8.9µM*
C=CCC1[C@H](C)[C@H]2[C@@H]3CC[C@@H](C3)[C@H]2CN1S(=O)(=O)c1ccc(C)cc1 (some centres not stated),-1%,54*,-13,24%,?
Cc1ccccc1C(=O)c1ccccc1C(=O)c1ccccc1,-1%,3,37,1%,?
Cc1ccc(-n2ncc3c(N(CC(C)C)CC(C)C)ncnc32)c(C)c1,.,0,-10,1%,2.8µM*
O=C1C(NS(=O)(=O)c2ccc(Br)cc2)=C(N2CCCCC2)C(=O)c2ccccc21,-2%,76*,-19,?,?
c1ccc2c(-c3cncc4ccccc34)cncc2c1,4%,2,-7,-7%,2µM*
